Bioassay records as filed in PubChem BioAssay.
KB-3-1 cytotox = qHTS assay for MDR1-selective chemotherapeutics: Primary screen using the parental adenocarcinoma cell KB-3-1 | Potency, µM (series often up to 46.1 µM), hits mostly cytotoxic | AID 1347075, 2019 | KB-3-1 viability, CellTiter-Glo ATP luminescence, 72 h | hit rate 1.4% among 400,000; note: nearly all actives have a fitted effect of over 60% in size
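Viability of parental KB-3-1 cells, measured by CellTiter-Glo luminescence, followed a 72 h incubation at 37 °C with pinned compounds in phenol-red-free DMEM containing 10% FBS.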
DT40 TDP1 CPT = qHTS for Inhibitors of human tyrosyl-DNA phosphodiesterase 1 (TDP1): qHTS in cells in presence of CPT; chicken DT40 Tdp1-/-;hTDP1 cells + 20 nM CPT, ATP luminescence, 48 h; Potency, µM (titrated, usually from 46.2 µM), inactives show at the top dose activity change, negative = growth inhibition, actives largely listed as inhibitors; hit rate 12% among 420,000; note: nearly all actives have a fitted effect of over 55% in size
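Cell growth measured by CellTiter-Glo luminescence after a minimum 48 h, 37 C compound exposure with 20 nM CPT in Tdp1-knockout DT40 cells stably expressing hTDP1, seeded 400/well; qHTS titration format.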
TDP1 cell noCPT = qHTS for Inhibitors of human tyrosyl-DNA phosphodiesterase 1 (TDP1): qHTS in cells in absence of CPT; Potency, µM (doses to about 46.2 µM), for inactives: top-dose activity change, negative = growth inhibition, hits mostly inhibitors; DT40 Tdp1-/- hTDP1 cells, no CPT, ATP luminescence, 48 h; hit rate 15% among 420,000; AID 686978, 2013; note: nearly all actives have a fitted effect of over 55% in size
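Readout: luminescence from CellTiter-Glo after 30 min in the dark at RT. Cells: DT40 Tdp1-/- with stable hTDP1, 400/well. Exposure: compounds alone, ≥48 hr, 37 °C.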
HT1080 IDH1KD tx = qHTS for induction of synthetic lethality in tumor cells producing 2HG: qHTS for the HT-1080-IDH1KD cell line; HT-1080 IDH1 knockdown viability, ATP luminescence, 48 h; Potency, µM (highest dose often 46.1 µM), inactives show at the top dose activity, negative = toxicity, actives largely listed as cytotoxic; hit rate 2% among 360,000; AID 686971, 2013;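 note: 0% = DMSO wells and -100% = cell-free medium wells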
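Viability of IDH1-knockdown HT-1080 fibrosarcoma cells was assessed by CellTiter-Glo after 48 h at 37 °C with titrated compound; concentration-effect curves were classified by fit quality and response size.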
HT1080NT lethal = qHTS for induction of synthetic lethality in tumor cells producing 2HG: qHTS for the HT-1080-NT fibrosarcoma cell line; HT-1080-NT fibrosarcoma viability, CellTiter-Glo ATP luminescence, 48 h; Potency, µM (titrated, usually from 46.1 µM), for the others: at the top dose activity, negative = less viability, most hits filed as cytotoxic; hit rate 1.6% among 360,000;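 note: NT is the 2HG producing partner of a matched IDH1 knockdown line; 0% = DMSO-treated cells and -100% = media-only wells without cells; nearly all actives have a fitted effect of over 55% in size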
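Luminescent CellTiter-Glo readout after 48 hours of compound exposure at 37 degrees C defined viability of HT-1080-NT cells. Activity was normalized to DMSO wells and cell-free media wells; concentration-response curves were fitted and assigned curve classes.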
KB-V1 cytotox = qHTS assay for MDR1-selective chemotherapeutics: Primary screen using the drug-selected MDR subline cells KB-V1; AID 1347076, 2019; hit rate 3.4% among 400,000; KB-V1 MDR cells viability, CellTiter-Glo, 72 h; Potency, µM (titrated, usually from 46.1 µM), most hits filed as cytotoxic; note: nearly all actives have a fitted effect of over 60% in size
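Potencies derive from concentration-effect curves fitted to normalized luminescence (CellTiter-Glo) of KB-V1 cells treated for 72 h at 37 degrees C in phenol-red-free DMEM containing 10% FBS.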
An asterisk follows results filed as active; [ ] = another dose, or the depositor's remark. Rows were chosen to be rich in hits. Some 19% of all compounds tested hit in one or more screens of this group. Calls come from the whole dose curve; as a rule, active = well fitted curve in the direction sought with a large enough effect; inconclusive = small, poorly fitted or top-dose-only effect, or another doubt; inactive = no such curve, though single readings can be large; an effect the other way counts as inactive or inconclusive. Unless noted, % is set by controls: 0 for no effect and ±100 for the full control effect; potency is the fitted concentration of half-maximal effect.

Results for CCCCC(=O)c1ccc(OC(=O)c2ccc([N+](=O)[O-])cc2)cc1 ?
KB-3-1 cytotox: inactive; DT40 TDP1 CPT: -26.8%; TDP1 cell noCPT: -15.5%; HT1080 IDH1KD tx: 9.2%; HT1080NT lethal: 5.6%; KB-V1 cytotox: inactive

What do the screens show for `Cc1c(Cl)cccc1N/C(SCC(=O)N1CCCCCC1)=C(/C#N)c1nc2ccccc2s1`?
KB-3-1 cytotox: 20.6µM*; DT40 TDP1 CPT: 11.6µM*; TDP1 cell noCPT: 11.6µM*; HT1080 IDH1KD tx: -26.2%; HT1080NT lethal: 0.6%; KB-V1 cytotox: 14.6µM*

Results for CCOc1ccccc1NC(=O)CSc1ccc(-c2sc(C)nc2C)nn1 ?
KB-3-1 cytotox: inactive; DT40 TDP1 CPT: 20.6µM*; TDP1 cell noCPT: 16.4µM*; HT1080 IDH1KD tx: -9.0%; HT1080NT lethal: -2.2%; KB-V1 cytotox: inconclusive

What do the screens show for `CC1CCCN(C(=O)CSc2nnc(-c3c[nH]c4ccccc34)o2)C1` (stereo not drawn)?
KB-3-1 cytotox: inactive; DT40 TDP1 CPT: inconclusive; TDP1 cell noCPT: inconclusive; HT1080 IDH1KD tx: -25.8%; HT1080NT lethal: inconclusive; KB-V1 cytotox: inactive

Results for CC(=O)Nc1ccc(S(=O)(=O)Nc2nc3ccccc3nc2N2CCCCCC2)cc1 ?
KB-3-1 cytotox: inactive; DT40 TDP1 CPT: -5.2%; TDP1 cell noCPT: -6.1%; HT1080 IDH1KD tx: -6.3%; HT1080NT lethal: -2.7%; KB-V1 cytotox: inactive

What do the screens show for `Cc1ccc(S(=O)(=O)N2CCCC2CNC(=O)c2ccccc2)cc1` (stereo not drawn)?
KB-3-1 cytotox: inactive; DT40 TDP1 CPT: inconclusive; TDP1 cell noCPT: -29.4%; HT1080 IDH1KD tx: 3.2%; HT1080NT lethal: 0.7%; KB-V1 cytotox: inactive

How did Cc1ccc(C(CC(=O)Nc2ccc(C)cc2C)N2Cc3ccccc3C2=O)cc1 (stereo not drawn) do in these assays?
KB-3-1 cytotox: inconclusive; DT40 TDP1 CPT: 16.4µM*; TDP1 cell noCPT: 18.4µM*; KB-V1 cytotox: inactive

Results for c1ccc(C(c2cccs2)c2c[nH]c3ccccc23)cc1 (stereo not drawn) ?
KB-3-1 cytotox: inconclusive; KB-V1 cytotox: inactive

What do the screens show for `COc1ccc(OC)c(NC(=S)NCCC(c2ccccc2)c2ccccc2)c1`?
KB-3-1 cytotox: inconclusive; DT40 TDP1 CPT: inconclusive; TDP1 cell noCPT: 14.6µM*; HT1080 IDH1KD tx: -14.7%; HT1080NT lethal: -8.7%; KB-V1 cytotox: inconclusive

How did CC(NC(=O)CN1CCOCC1)c1ccccc1 (stereo not drawn) do in these assays?
KB-3-1 cytotox: inactive; DT40 TDP1 CPT: 6.8%; TDP1 cell noCPT: 20.4%; HT1080 IDH1KD tx: 0.5%; HT1080NT lethal: 10.5%; KB-V1 cytotox: inactive

What do the screens show for `Cc1cccc(C)c1NC(=O)Nc1nc(CN(C)C)cs1`?
KB-3-1 cytotox: inactive; DT40 TDP1 CPT: -7.0%; TDP1 cell noCPT: -12.6%; HT1080 IDH1KD tx: 16.1%; HT1080NT lethal: inconclusive; KB-V1 cytotox: inactive

What do the screens show for `COCCNC(=O)C1CCCN(C(=O)Cc2ccc(F)cc2)CC1` (stereo not drawn)?
KB-3-1 cytotox: inactive; DT40 TDP1 CPT: -2.1%; TDP1 cell noCPT: 20.0%; HT1080 IDH1KD tx: 26.0%; HT1080NT lethal: inconclusive; KB-V1 cytotox: inactive

What do the screens show for `CN(Cc1cccs1)C(=O)/C=C/c1ccccc1[N+](=O)[O-]`?
KB-3-1 cytotox: inactive; DT40 TDP1 CPT: -3.7%; TDP1 cell noCPT: -28.4%; HT1080 IDH1KD tx: 2.2%; HT1080NT lethal: -9.4%; KB-V1 cytotox: inconclusive

What do the screens show for `CC(C)OC(=O)CSc1nc(N)c(C#N)c(-c2cccs2)c1C#N`?
KB-3-1 cytotox: inactive; DT40 TDP1 CPT: inconclusive; TDP1 cell noCPT: inconclusive; HT1080 IDH1KD tx: -15.9%; HT1080NT lethal: inconclusive; KB-V1 cytotox: 20.6µM*

What do the screens show for `Cc1ccc(CC2CC(=O)N(c3nc4ccccc4s3)C2=O)cc1` (stereo not drawn)?
KB-3-1 cytotox: inactive; DT40 TDP1 CPT: 8.6%; TDP1 cell noCPT: 0.9%; HT1080 IDH1KD tx: 9.2%; HT1080NT lethal: -1.7%; KB-V1 cytotox: inactive

What do the screens show for `Cc1cc2[nH]c(=O)c(=O)[nH]c2cc1S(=O)(=O)N(C)C1CCCCC1`?
KB-3-1 cytotox: inactive; DT40 TDP1 CPT: 20.6µM*; TDP1 cell noCPT: 20.6µM*; HT1080 IDH1KD tx: -8.4%; HT1080NT lethal: -2.7%; KB-V1 cytotox: inactive

Results for COc1ccc(OC)c2sc(NC(=O)CCS(=O)(=O)c3ccccc3)nc12 ?
KB-3-1 cytotox: inconclusive; DT40 TDP1 CPT: 5.17µM*; TDP1 cell noCPT: 4.61µM*; HT1080 IDH1KD tx: 5.0%; HT1080NT lethal: 5.6%; KB-V1 cytotox: inactive

Results for CCCC1C2C(=O)N(c3cccc(C)c3)C(=O)C2ON1c1ccccc1 (stereo not drawn) ?
KB-3-1 cytotox: inactive; DT40 TDP1 CPT: -7.2%; TDP1 cell noCPT: 2.5%; HT1080 IDH1KD tx: 7.1%; HT1080NT lethal: 2.5%; KB-V1 cytotox: inactive

What do the screens show for `CCC1CN(C(=O)N2CCC(C(=O)NCCc3ccc(OC)cc3OC)CC2)c2cc(C)ccc2O1` (stereo not drawn)?
DT40 TDP1 CPT: 20.6µM*; TDP1 cell noCPT: 16.4µM*

How did COc1ccc(NC(=O)CSC2CCCCC2)cc1 do in these assays?
KB-3-1 cytotox: inactive; DT40 TDP1 CPT: -20.3%; TDP1 cell noCPT: -20.3%; HT1080 IDH1KD tx: -5.4%; HT1080NT lethal: 7.3%; KB-V1 cytotox: inactive

What do the screens show for `O=C(COC(=O)c1c[nH]c2ccccc12)NC1CCCC1`?
KB-3-1 cytotox: inactive; DT40 TDP1 CPT: -6.4%; TDP1 cell noCPT: -16.7%; HT1080 IDH1KD tx: 2.6%; HT1080NT lethal: -0.1%; KB-V1 cytotox: inactive
